Bioassay records as filed in PubChem BioAssay.
Shown are actives, neighbours in structure and some others; about 5.4% of the full set was active somewhere.
Beta cell apopt = beta cell apoptosis inhibition; actives 0.8% (n = 300,000); AID 435005; protection from apoptosis, % (no concentration beside the values); INS-1E cytokine-induced death, ATP luminescence, 48 h; percent of positive-control rescue, neutral wells zero;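 active = Every replicate reaches about 75%, or at least half do and their mean reaches it too, limit read from the data; inconclusive = At least half of replicates reach the limit but their mean does not; inactive = Under half of replicates reach the limit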;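 note: 0% = cytokine-treated negative control wells and 100% = positive control rescue; higher means more ATP so stronger rescue from cytokine killing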
CSC inhib = cancer stem cell inhibition. cancer stem cell-like cells viability, luminescence. inhibition, % at 7.5 µM. actives 1.1% (n = 300,000); in the data active = inhibition above about 75%; inconclusive = no clear call, values can overlap the other calls; tested in HMLE shEcad cells
Calb FLC = C. albicans growth modulation with fluconazole; C. albicans CaCi-2 (fluconazole-resistant clinical isolate) + fluconazole, Alamar Blue growth, 48 h; growth inhibition, % (test concentration not listed); actives 0.57% (n = 300,000); AID 1979;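 active = growth inhibition above about 58% in most replicates, limit read from the data, passing the limit was not always enough; inconclusive = exactly half the replicates above a set limit; inactive = most replicates below a set limit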;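 note: all wells also contain fluconazole at 8 µg/ml as a sub-toxic cotreatment; 0% = median of DMSO wells and 100% = median of geldanamycin control wells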
SKKanGAS inh = SKKanGAS growth inhibition. actives 1.3% (n = 300,000). inhibition, % at 7.5 µM. S. pyogenes SKKanGAS, kanamycin growth, BacTiter-Glo, 6 h. AID 1662;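 active = mean replicate score, as percent of positive control median, at least 50; inconclusive = mean below 50 but one replicate at or above 50; inactive = mean and every replicate below 50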;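 note: strain carries kanamycin resistance gene driven by streptokinase promoter and grows in 40 µg/ml kanamycin; loss of luminescence reflects streptokinase promoter inhibition or plain growth inhibition; 0% = median of DMSO wells and 100% = positive control at its reference dose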
MPTP block = blocks calcium-induced mitochondrial swelling; isolated mouse mitochondria, Ca2+ swelling absorbance, 30 min; inhibition, % at 10 µM; actives 1.4% (n = 360,000);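 active = inhibition of 50% or more, scaled per plate between neutral and stimulator controls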;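 note: 0% = DMSO wells given calcium and 100% = 1 mM EGTA wells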
Mdm2 MdmX PPI = human Mdm2/MdmX binding inhibition; inhibition, % at 8 µM; AID 485346; actives 3% (n = 330,000); SaOS-2 split-luciferase Mdm2/MdmX complementation, luminescence; O15151+Q00987;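 active = inhibition of at least 50% at 8 µM in the primary screen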
Mdm2-MdmX conf = confirmation of human Mdm2/MdmX interaction inhibitors | shares compounds with Mdm2 MdmX PPI | Mdm2-MdmX binding, luminescent assay | inhibition, % at 8 µM | actives 55% (n = 10,000); in the data active = inhibition above about 40%
FLuc counter = counter-screen for Mdm2/MdmX inhibitors: full-length luciferase. shares compounds with Mdm2 MdmX PPI. SaOS-2 full-length luciferase counterscreen, luminescence. inhibition, % at 8 µM. actives 77% (n = 6,200);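 active = mean inhibition at 8 µM reaching about 37%, which flags the compound as non-specific, limit read from the data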;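 note: p53-null SaOS-2 cells with luciferase driven by a doxycycline-inducible promoter; compound on cells about two nights before reading with doxycycline added after day one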
Rh123 counter = membrane potential counter-screen of mitochondrial pore inhibitors; shares compounds with MPTP block; isolated mitochondria, Rhodamine 123 fluorescence; inhibition, % at 10 µM; actives 78% (n = 5,000); AID 624504; in the data active = inhibition above about 22%;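 note: 0% = DMSO vehicle and 100% = positive control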
MPTP swell DR = dose response confirmation of mitochondrial permeability transition pore inhibitors. shares compounds with MPTP block. isolated mitochondria swelling, absorbance. IC50, µM. actives 58% (n = 780). AID 651561; in the data active = IC50 below about 20 µM
MPTP counter DR = counter-screen for mitochondrial permeability transition pore inhibitors, dose response. isolated mitochondria counterscreen, fluorescence read-out. actives 49% (n = 780). shares compounds with MPTP block. IC50, µM; in the data active = IC50 below about 80 µM
Starred values were filed as active, the others as inactive; i = inactive; ? = inconclusive; . = no result given.

SMILES	Beta cell apopt	CSC inhib	Calb FLC	SKKanGAS inh	MPTP block	Mdm2 MdmX PPI	Mdm2-MdmX conf	FLuc counter	Rh123 counter	others
Cc1cc2nccnc2cc1C	.	.	.	.	-1	.	.	.	.
CSC1=NCCN1S(=O)(=O)c1ccc(Cl)cc1	-1	5	-13	-2	1	7	.	.	.
COc1ccccc1NC(=S)N(Cc1ccco1)Cc1cc2ccc(C)c(C)c2[nH]c1=O	13	58	2	13	2	41	.	.	.
CN1C(=O)/C(=C\c2cc(N=Nc3ccccc3)ccc2O)SC1=S	13	0	-12	83*	100*	91*	54*	34	76*
Cc1c(C(C)C)c(=O)n(-c2ccc(S(=O)(=O)NC3CCCCC3)cc2)n1C	57	-15	-8	2	33	0	.	.	.
Cc1cn(CC(=O)NCCNc2ccc([N+](=O)[O-])cn2)c(=O)[nH]c1=O	.	.	.	.	2	.	.	.	.
CC(C)(C)OC(=O)NCCCCCc1cn([C@@H](CO)C(=O)NCCCCCCCCCCC(=O)N2CCN(C(=O)OC(C)(C)C)CC2)nn1	109*	18	.	.	99*	62*	6	.	109*
Cc1c(C)n(CCN(C)C)c2ncnc(NCc3ccccc3)c12	-8	-2	4	-2	0	3	.	.	.
Cc1c(C(=O)N/N=C/c2ccc(Cl)cc2)[nH]c2ccc(Cl)cc12	35	57	6	56*	96*	63*	62*	91*	67*
O=C(Cc1ccc(Cl)cc1)Nc1ccc(-c2cc3ccccc3oc2=O)c(Cl)c1	25	82*	-12	23	64*	59*	62*	52*	71*
CC1(C)CC(=O)CC(C)(C)N1OC(=O)c1ccccn1	-4	17	-4	-6	1	10	.	.	.
COc1cc(C2NCC(c3ccc(Cl)cc3Cl)c3c2[nH]c2ccccc32)cc(OC)c1OC (stereo unspecified)	11	81*	1	40	88*	61*	10	.	-21	MPTP swell DR=i;MPTP counter DR=>80
COc1ccc(C(CNC(=O)c2oc3cc(C)c(Cl)cc3c2C)N2CCCCC2)cc1 (stereo unspecified)	-3	11	-4	-14	71*	82*	36	.	-8	MPTP swell DR=i;MPTP counter DR=>80
COc1ccc([C@@H]2[C@@H]3C(=O)N(C(C)(C)C)C(=O)[C@@H]3[C@]3(C)C(=O)N(c4cccc(C)c4)C(=O)N23)cc1	-12	0	-3	2	0	5	.	.	.
O=C(/C=C/c1ccco1)Nc1cc(Cl)ccc1C(=O)O	-6	34	27	9	4	-8	.	.	.
Cc1ccc(NC(=O)/C(=C/c2cccc([N+](=O)[O-])c2)NC(=O)C2CCCCC2)cc1	6	-5	-21	0	7	15	.	.	.
COC(=O)[C@@H]1C[C@H]2CC[C@H](O)C[C@H]2N1Cc1ccc(C(C)(C)C)cc1	1	8	2	7	0	12	.	.	.
Cc1ccc(C(=O)Nc2ccc(C(=O)N/N=C/c3c[nH]c4ccccc34)cc2)cc1	18	50	-5	10	0	-23	.	.	.
CC(=O)OCCc1c(C)nc2nc[nH]n2c1=O	-3	-1	7	-1	-1	-13	.	.	.
CCOC(=O)c1sc(NC(=O)c2cc(-c3ccc(C)cc3)nc3ccccc23)c(C#N)c1C	11	49	-10	?	88*	76*	92*	50*	78*
O=C(N/N=C/c1cc(Br)cc(Cl)c1O)c1ccc2c(c1)OCO2	94*	59	94*	89*	55*	50*	59*	53*	66*
COc1ccccc1Cn1c(=S)[nH]c2cc(C(=O)NCC3CCCO3)ccc2c1=O (stereo unspecified)	-1	-17	0	4	-2	15	.	.	.
CCOC(=O)c1ccc(NC(=O)Nc2ccon2)cc1	23	78*	20	-4	50*	53*	43*	115*	65*
CCN1C(=O)C2C(c3cccc(F)c3)NC(C)(C(=O)OC)C2C1=O (stereo unspecified)	-6	20	-8	7	0	7	.	.	.
O=C(c1ccc(S(=O)(=O)c2ccc(F)cc2)c([N+](=O)[O-])c1)N1CCCCCC1	41	33	7	-1	78*	56*	31	30	68*
SMILES	Beta cell apopt	CSC inhib	Calb FLC	SKKanGAS inh	MPTP block	Mdm2 MdmX PPI	Mdm2-MdmX conf	FLuc counter	Rh123 counter	others
CCCCCCCCCn1c2c(c(=N)c3c1CCC3)CCC2	109*	56	36	21	84*	95*	93*	55*	92*
CC(C)[C@H](NC(=O)c1ccccc1F)C(=O)NCCc1ccccc1	-6	11	-38	4	-1	-26	.	.	.
O=C(NC(NC(=S)Nc1cccc(Cl)c1)C(Cl)(Cl)Cl)OCc1ccccc1 (stereo unspecified)	19	116*	-18	122*	91*	92*	55*	53*	76*
COc1ccccc1C(=O)NCC(=O)NCCCN1CCOCC1	1	.	.	.	0	9	.	.	.
CN(C)c1ccc(N=Nc2nc3ccccc3n2C)cc1	62	20	73	13	66*	60*	49*	46*	-32
Cc1cc(/C=C2\Sc3ccccc3N2C)cc(C)[n+]1CC1CCCO1 (stereo unspecified)	.	.	.	.	75*	87*	90*	21	84*
COc1ccc(-c2csc3nc(C(C)(C)C)oc(=O)c23)cc1OC	-1	-10	9	-19	1	13	.	.	.
O=C(O)/C=C\C(=O)Nc1ccccc1C(=O)N1CCC(O)(c2ccc(Cl)cc2)CC1	.	.	.	.	1	.	.	.	.
C/C(=N\NC(=O)c1cc2ccccc2cc1O)c1cc2ccccc2o1	16	93*	-4	78*	98*	54*	40	58*	57*
Oc1c(N=Nc2ccccn2)ccc2ccccc12	96*	99*	-3	69*	54*	91*	46*	46*	-52
Cc1ccc(NC(=O)C(c2ccccc2)C2CCCC2)cc1 (stereo unspecified)	.	.	-3	-6	46	.	.	.	.
